Measured values published in PubChem BioAssay (NCATS).
Inconclusive results are not listed. Activity calls are given as the source filed them. Calls come from the whole dose curve; as a rule, active = well fitted curve in the direction sought with a large enough effect; inconclusive = small, poorly fitted or top-dose-only effect, or another doubt; inactive = no such curve, though single readings can be large; an effect the other way counts as inactive or inconclusive.

Columns and labels:
[1] = Viability qHTS for spleen associated tyrosine kinase inhibitor (SYKi) naive MV4-11 cells (AID 1963823); note: nearly all actives have a fitted effect of over 40% in size
Outline: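 SYKi-naive MV4-11 AML cells, 500 per well, were exposed to library compounds for 72 hr at 37 C, 5% CO2. Viability was then read by CellTiter-Glo luminescence after 10 min at room temperature.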

[2] = Viability qHTS for spleen associated tyrosine kinase inhibitor (SYKi) drug resistant MV4-11 cells (AID 1963824); note: nearly all actives have a fitted effect of over 35% in size
Outline: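 SYK inhibitor-resistant MV4-11 AML cells, 500 per well, added to predispensed compounds and incubated 72 hr at 37 C, 5% CO2. Viability measured by CellTiter-Glo luminescence after 10 min at room temperature.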

[3] = Cellular viability qHTS for adrenocortical cancer (ACC) cell line SW-13 (AID 1963989); details: SW-13 ACC cells viability, CellTiter-Glo, 48 h; activity (max response): stronger effect = lower value; note: nearly all actives have a fitted effect of over 65% in size;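 for activity (max response): cells grown in serum-free medium with ITS supplement; % is set by controls: 0 for no effect and ±100 for the full control effect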
Outline: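 Here, serum-free SW-13 cultures were dosed up to 46 uM. Following 48 h, ATP-dependent luminescence (CellTiter-Glo) reported viable cells, and logistic modeling produced IC50 values.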

[4] = Cellular viability qHTS for adrenocortical cancer (ACC) cell line NCI-H295R (AID 1963990); note: nearly all actives have a fitted effect of over 60% in size;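 for activity change, negative = viability loss: 0% = DMSO only wells and -100% = full killing with cytotoxic reference compound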
Outline: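 Viability of NCI-H295R after 48 h of treatment (final up to 46 uM) measured through cellular ATP luminescence.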
Potency is the fitted concentration of half-maximal effect.

O=C(/C=C/c1ccc(Cl)cc1)N1CCC2(CC1)CN(Cc1ccc(Cl)c(Cl)c1)C(=O)O2
active: Potency [1] 18.6 µM | Potency [2] 11.8 µM
inactive: activity (max response) [3] -3.3% | Potency [4]

O=C(/C=C/C#Cc1cccc(NS(=O)(=O)c2ccccc2)c1)NO
active: Potency [1] 0.407 µM | Potency [2] 0.363 µM | Potency [3] 8.02 µM | Potency [4] 3.19 µM

NC(N)=NCCC[C@H](N)C(=O)O
inactive: viability (% of control) [1] 90.4% [at 4.97 µM] | viability, % of control [2] 98.3% [at 4.97 µM] | activity (max response) [3] -3.82% | activity change, negative = viability loss [4] -23.9% [at 3.81 µM]

CO/N=C(\C(=O)O)c1csc(NC(=O)CCl)n1
inactive: Potency [1] | Potency [2] | activity (max response) [3] 13% | Potency [4]

C[C@H](NC(=O)CCC(F)(F)F)C(=O)N[C@@H]1C(=O)N(CCO)c2ncccc2-c2ccccc21
inactive: Potency [1] | Potency [2] | activity (max response) [3] -28.7% | Potency [4]

O=C(O)CCc1nc(-c2ccccc2)c(-c2ccccc2)o1
inactive: Potency [1] | Potency [2] | activity (max response) [3] -11.2% | Potency [4]

C=CC(=O)N1CCC[C@H](n2c(=O)n(-c3ccc(Oc4ccccc4)cc3)c3c(N)ncnc32)C1
active: Potency [1] 1.05 µM | Potency [2] 1.66 µM | Potency [3] 3.98 µM | Potency [4] 8.91 µM

Cc1cnc(NS(=O)(=O)c2ccc(N)cc2)nc1
inactive: Potency [1] | Potency [2] | activity (max response) [3] 9.12% | Potency [4]

CC1(C)S[C@H]2[C@H](NC(=O)[C@@H](N)c3ccc(O)cc3)C(=O)N2[C@H]1C(=O)O
inactive: Potency [1] | Potency [2] | activity (max response) [3] 7.49% | Potency [4]

N=C(N)c1ccc2nc(-c3cc(CC(=O)N[C@@H](CC(=O)O)C(=O)O)cc(-c4cc(S(N)(=O)=O)ccc4O)c3O)[nH]c2c1
inactive: Potency [1] | Potency [2] | activity (max response) [3] 10.3% | Potency [4]

O=C(O)CCC(=O)c1ccc(-c2ccccc2)cc1
inactive: Potency [1] | Potency [2] | activity (max response) [3] 23% | Potency [4]

C=CCNC(N)=S
inactive: Potency [1] | Potency [2] | activity (max response) [3] 13% | Potency [4]
